Consider 40 compounds from PubChem BioAssay (Tox21).

Records with an inconclusive call do not appear. A call without a number means that no potency is given here. Active and inactive are the calls of the source. Calls come from the whole dose curve; as a rule, active = well fitted cell-killing curve with a large enough effect in the repeat runs; inconclusive = weak or mixed curves; inactive = flat fitted curve, though single readings scatter.

This assay is described as follows: qHTS RealTime-Glo MT Cell Viability Assay in HepG2 cells - 16 hour (AID 1224885). Note: nearly all actives have a fitted effect of over 50% in size. The note with it: RealTime-Glo luminescence; series mostly up to 76.8 µM. An excerpt: U.S. Tox21 Program National Center for Advancing Translational Sciences [NCATS] NIH Chemical Genomics Center [NCGC] U.S. Environmental Protection Agency [EPA] National Institutes of Environmental Health Sciences [NIEHS] National Toxicology Program [NTP] U.S. Food and Drug Administration [FDA] Tox21 Assay Overview: Measure of cell viability is critical in the cell-base assay. Analysis of cell viability is necessary for the characterization of cell responses to cytotoxic drugs and environmental stress. A RealTime-Glo MT Cell Viability Assay to monitor cell viability in real time of continues cell culture during 40 hours of compound treatment was used to screen Tox21 10K library compounds in HepG2 cells. The RealTime-Glo MT Cell Viability Assay is a nonlytic, homogeneous, bioluminescent method to measure cell viability in real time using a simple, plate-based method. The assay involves adding NanoLuc luciferase and a cell-permeant prosubstrate to cells in culture. Viable cells reduce the proprietary prosubstrate to generate a substrate for NanoLuc luciferase. This substrate diffuses from cells into the surrounding culture medium, where it is rapidly used by the NanoLuc Enzyme to produce a luminescent signal. The signal correlates with the number of viable cells, making the assay well suited for cytotoxicity studies.
Tox21 Assay Protocol Summary: The mixture of HepG2 cell suspension and reagents were dispensed at 600cells/6 ul/well in 1536-well tissue culture treated black solid bottom plates using a Multidrop dispenser. After the assay plates were incubated at a 37 C/5% CO2 incubator for 5 hours, 23 nL of compounds dissolved in DMSO, positive and negative controls was transferred to the assay plate by a pintool work station. The plates were incubated at 37 C for 40 hours. The luminescence intensity were measured at 0h, 8h, 16h, 24h, 32h and 40h time points using ViewLux plate reader during compound treatment.
Regarding `C[C@]12CC[C@@H]3c4ccc(O)cc4CC[C@H]3[C@@H]1C[C@@H](O)[C@@H]2O`, the Potency entry is “inactive”. Then `CCNc1cccc(C)c1`, with “inactive”. As for `NC(=S)NNC(N)=S`, the Potency entry was “inactive”.

As for `C=CC[N+](C)(C)CC=C`, the Potency result was “inactive”.

On to `CC(C)c1cccc(C(C)C)c1`, for which the Potency result is “inactive”. Regarding `CCCOC(=O)c1ccccc1`, the Potency result is “inactive”. The same measure for `CC(=O)CCC=C(C)C`: “inactive”. As for `CC(C)=CCl`, the Potency entry was “inactive”. Then `CCOCC(=O)O`, with “inactive”; and `Cc1ccc(S(=O)(=O)N=C=O)cc1`, with “inactive”. Then `CC(=O)c1ccc(O)cc1`, with “inactive”; and `CCCCCCO`, with “inactive”; and `c1ccc2c(c1)Cc1ccccc1-2`, with “inactive”. Regarding `C[Si]1(C)O[Si](C)(C)O[Si](C)(C)O[Si](C)(C)O1`, the Potency result is “inactive”. Take `O=C(OCC1CCC2OC2C1)C1CCC2OC2C1` (stereo not given): the Potency result was “inactive”. On to `CCCCCCCCCCCCCCCCO`, for which the Potency entry was “inactive”.

For `N[C@H](Cc1c[nH]c2ccccc12)C(=O)O`, the Potency entry is “inactive”. With `CC(=O)OCc1ccccc1`, the Potency entry is “inactive”.

As for `OCc1cccc(Oc2ccccc2)c1`, the Potency result was “inactive”.

For the compound `COc1ccc(N)c(C)c1`, the Potency result is “inactive”. With `CCCCCCCO`, the Potency result is “inactive”. With `CCO[Si](CCC#N)(OCC)OCC`, the Potency entry is “inactive”. For the compound `CCNc1ccccc1`, the Potency entry is “inactive”. For the compound `CC1(C)CC(N)CC(C)(CN)C1` (stereo not given), the Potency entry was “inactive”.

Regarding `CCNC(=S)NCC`, the Potency result is “inactive”. Take `NCCN1CCNCC1`: the Potency entry is “inactive”.

Regarding `COC(=O)c1cccnc1`, the Potency result was “inactive”. Regarding `O=C(O)c1ccc(C(=O)O)c(C(=O)O)c1`, the Potency result is “inactive”. On to `CNC(=S)N(C)C`, for which the Potency result was “inactive”.

Take `COc1cc(OC)c(C(=O)CCCN2CCCC2)c(OC)c1`: the Potency entry was “inactive”.

As to `O=C1CCCC1`, the Potency result is “inactive”.

Consider `CCCCCCCCCCN`, for which the Potency result is “inactive”. Take `CC(C)(C)c1cc(Cc2cc(C(C)(C)C)c(O)c(C(C)(C)C)c2)cc(C(C)(C)C)c1O`: the Potency result was “inactive”. Take `COc1ccc(CCC(C)=O)cc1`: the Potency result is “inactive”.

Take `CC(C)CCCCCCCOC(=O)CCCCC(=O)OCCCCCCCC(C)C`: the Potency entry is “inactive”. Regarding `CNC(=O)Oc1ccc2c(c1)[C@]1(C)CCN(C)[C@@H]1N2C`, the Potency result was “inactive”. The same measure for `CC(=O)Oc1ccc(C)cc1`: “inactive”; for `CC1(C)OC[C@@H]2O[C@@]3(C(=O)O)OC(C)(C)O[C@H]3[C@@H]2O1`: “inactive”.

For the compound `CC(C)(C#N)c1cc(Cn2cncn2)cc(C(C)(C)C#N)c1`, the Potency result is “inactive”.

Take `CCCCCCCCCCCC(=O)OC`: the Potency result was “inactive”.
